Test results taken from PubChem BioAssay AID1159580 (chemical genetic matrix, 2015).
The whole screen tested about 5,500 compounds, of which about 2,000 (36%) were called active. About 18% were inconclusive and are not listed. Rule as the data show it: active = normalized growth mostly below about 0.91 (no sharp cut-off); inconclusive = no clear call, values can overlap the other calls; inactive = mostly above about 0.92. The list shows a part of the results.

Experiment: chemical genetic growth profiling, strain panel (AID 1159580);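 also: tested at 20 µM; growth read once vehicle control cultures reached saturation at 30 °C; 1 = growth at the plate median or of vehicle wells; lower values mean less growth of the strain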
Details: growth OD

Measured: normalized growth

C[C@H]1O[C@@H](O[C@H]2[C@@H](O)C[C@H](O[C@H]3[C@@H](O)C[C@H](O[C@H]4CC[C@]5(C)C6C[C@@H](O)[C@]7(C)[C@@H](C8=CC(=O)OC8)CC[C@]7(O)C6CC[C@@H]5C4)O[C@@H]3C)O[C@@H]2C)C[C@H](O)[C@@H]1O (some centres undefined)
inactive: S. cerevisiae deletion strains, locus YJR043C, strain POL32, active compounds read low 1.01 | S. cerevisiae deletion strains, locus YJR066W, strain TOR1, active compounds read low 0.966 | S. cerevisiae deletion strains, locus YKL009W, strain mrt4, active compounds read low 0.969 | S. cerevisiae deletion strains, locus YKL068W, active compounds read low 0.986 | S. cerevisiae deletion strains, locus YKL085W, strain MDH1 (second series), active compounds read low 0.991 | S. cerevisiae deletion strains, locus YKL085W, strain MDH1, active compounds read low 0.991 | S. cerevisiae deletion strains, locus YKL160W, strain elf1, active compounds read low 0.93 | S. cerevisiae deletion strains, locus YKR001C, strain vps1, active compounds read low 0.971 | S. cerevisiae deletion strains, locus YKR026C, strain gcn3, active compounds read low 1 | S. cerevisiae deletion strains, locus YKR091W, strain srl3, active compounds read low 0.984 | S. cerevisiae deletion strains, locus YLL001W, strain dnm1, active compounds read low 0.921 | S. cerevisiae deletion strains, locus YLL026W, active compounds read low 0.999 | S. cerevisiae deletion strains, locus YLL041C, strain sdh2, active compounds read low 1 | S. cerevisiae deletion strains, locus YLR027C, strain aat2, active compounds read low 1.03 | S. cerevisiae deletion strains, locus YLR039C, strain RIC1, active compounds read low 0.973 | S. cerevisiae deletion strains, locus YLR058C, strain SHM2, active compounds read low 1 | S. cerevisiae deletion strains, locus YLR102C, strain apc9, active compounds read low 0.977 | S. cerevisiae deletion strains, locus YLR113W, strain HOG1, active compounds read low 1.09 | S. cerevisiae deletion strains, locus YLR221C, strain rsa3, active compounds read low 1.01 | S. cerevisiae deletion strains, locus YLR258W, strain gsy2, active compounds read low 1.01 | S. cerevisiae deletion strains, locus YLR262C, strain YPT6 (second series), active compounds read low 0.956 | S. cerevisiae deletion strains, locus YLR262C, strain YPT6, active compounds read low 0.984 | S. cerevisiae deletion strains, locus YLR268W, strain sec22, active compounds read low 0.959 | S. cerevisiae deletion strains, locus YLR320W, strain mms22, active compounds read low 0.969 | S. cerevisiae deletion strains, locus YLR330W, strain CHS5, active compounds read low 0.983 | S. cerevisiae deletion strains, locus YLR342W, strain FKS1 (second series), active compounds read low 1.02 | S. cerevisiae deletion strains, locus YLR342W, strain FKS1, active compounds read low 0.983 | S. cerevisiae deletion strains, locus YLR357W, strain rsc2, active compounds read low 0.999 | S. cerevisiae deletion strains, locus YLR370C, strain arc18, active compounds read low 0.994 | S. cerevisiae deletion strains, locus YLR371W, strain rom2, active compounds read low 0.997 | S. cerevisiae deletion strains, locus YLR384C, strain iki3, active compounds read low 1 | S. cerevisiae deletion strains, locus YLR418C, strain cdc73, active compounds read low 1.01 | S. cerevisiae deletion strains, locus YML016C, strain PPZ1, active compounds read low 0.998 | S. cerevisiae deletion strains, locus YML032C, strain rad52, active compounds read low 0.988 | S. cerevisiae deletion strains, locus YML120C, strain ndi1, active compounds read low 0.946 | S. cerevisiae deletion strains, locus YML124C, strain tub3, active compounds read low 0.992 | S. cerevisiae deletion strains, locus YMR058W, strain fet3, active compounds read low 0.984 | S. cerevisiae deletion strains, locus YMR078C, strain ctf18, active compounds read low 0.981 | S. cerevisiae deletion strains, locus YMR125W, strain sto1, active compounds read low 0.925 | S. cerevisiae deletion strains, locus YMR129W, active compounds read low 0.996 | S. cerevisiae deletion strains, locus YMR205C, strain PFK2, active compounds read low 0.942 | S. cerevisiae deletion strains, locus YMR223W, strain ubp8, active compounds read low 0.993 | S. cerevisiae deletion strains, locus YMR231W, strain pep5, active compounds read low 0.998 | S. cerevisiae deletion strains, locus YMR307W, strain GAS1, active compounds read low 1.09 | S. cerevisiae deletion strains, locus YNL067W, strain RPL9B, active compounds read low 1.03 | S. cerevisiae deletion strains, locus YNL071W, strain lat1, active compounds read low 1 | S. cerevisiae deletion strains, locus YNL128W, strain TEP1, active compounds read low 0.977 | S. cerevisiae deletion strains, locus YNL183C, strain NPR1, active compounds read low 0.985 | S. cerevisiae deletion strains, locus YNL209W, strain ssb2, active compounds read low 0.995 | S. cerevisiae deletion strains, locus YNL233W, strain BNI4, active compounds read low 1.01 | S. cerevisiae deletion strains, locus YNL248C, strain rpa49, active compounds read low 0.973 | S. cerevisiae deletion strains, locus YNL250W, strain rad50, active compounds read low 0.974 | S. cerevisiae deletion strains, locus YNL271C, strain bni1, active compounds read low 0.996 | S. cerevisiae deletion strains, locus YNL298W, strain CLA4, active compounds read low 0.986 | S. cerevisiae deletion strains, locus YNL307C, strain MCK1, active compounds read low 0.988 | S. cerevisiae deletion strains, locus YNL322C, strain KRE1 (second series), active compounds read low 0.995 | S. cerevisiae deletion strains, locus YNL322C, strain KRE1, active compounds read low 0.996 | S. cerevisiae deletion strains, locus YNR049C, strain mso1, active compounds read low 0.986 | S. cerevisiae deletion strains, locus YNR052C, strain pop2, active compounds read low 0.993 | S. cerevisiae deletion strains, locus YOL006C, strain TOP1, active compounds read low 0.959 | S. cerevisiae deletion strains, locus YOL012C, strain htz1 0.951 | S. cerevisiae deletion strains, locus YOL147C, strain pex11, active compounds read low 0.99 | S. cerevisiae deletion strains, locus YOR001W, strain rrp6, active compounds read low 1.06 | S. cerevisiae deletion strains, locus YOR061W, strain CKA2, active compounds read low 0.984 | S. cerevisiae deletion strains, locus YOR069W, strain VPS5, active compounds read low 0.992 | S. cerevisiae deletion strains, locus YOR070C, strain gyp1, active compounds read low 0.999 | S. cerevisiae deletion strains, locus YOR080W, strain dia2, active compounds read low 0.985 | S. cerevisiae deletion strains, locus YOR083W, strain WHI5, active compounds read low 0.945 | S. cerevisiae deletion strains, locus YOR106W, strain vam3, active compounds read low 0.947 | S. cerevisiae deletion strains, locus YOR136W, strain idh2, active compounds read low 0.974 | S. cerevisiae deletion strains, locus YOR144C, strain elg1, active compounds read low 0.988 | S. cerevisiae deletion strains, locus YOR184W, strain ser1, active compounds read low 0.979 | S. cerevisiae deletion strains, locus YOR231W, strain MKK1, active compounds read low 1.04 | S. cerevisiae deletion strains, locus YOR265W, strain rbl2, active compounds read low 0.993 | S. cerevisiae deletion strains, locus YOR270C, strain vph1, active compounds read low 0.92 | S. cerevisiae deletion strains, locus YOR290C, strain snf2, active compounds read low 0.973 | S. cerevisiae deletion strains, locus YOR316C, strain cot1, active compounds read low 0.983 | S. cerevisiae deletion strains, locus YPL051W, strain arl3, active compounds read low 1 | S. cerevisiae deletion strains, locus YPL078C, strain atp4, active compounds read low 0.932 | S. cerevisiae deletion strains, locus YPL106C, strain sse1, active compounds read low 1 | S. cerevisiae deletion strains, locus YPL240C, strain hsp82, active compounds read low 0.99 | S. cerevisiae deletion strains, locus YPL241C, strain CIN2, active compounds read low 0.998 | S. cerevisiae deletion strains, locus YPL256C, strain CLN2, active compounds read low 1.04 | S. cerevisiae deletion strains, locus YPR119W, strain clb2, active compounds read low 1 | S. cerevisiae deletion strains, locus YPR141C, strain kar3, active compounds read low 0.984 | S. cerevisiae deletion strains, locus YPR163C, strain tif3, active compounds read low 0.977 | S. cerevisiae deletion strains, locus YPR167C, strain met16, active compounds read low 0.977 | S. cerevisiae deletion strains, strain wtn01, active compounds read low 0.997 | S. cerevisiae strains, strain wild type, active compounds read low 1
